According to PubChem BioAssay (NCATS):
Where “and” joins values, the source holds several entries; their conditions need not be identical. Equal values may be shown once. Results filed as inconclusive are left out. A number with no mark means an inactive call. Calls of active or inactive are those of the source. The call rests on the fitted dose curve; in most records, active means well fitted inhibition curve with a large enough effect; inconclusive means small, poorly fitted or top-dose-only effect; inactive means flat fitted curve, though single readings scatter.

tested on: CRL-7250; assay: Cytotoxic Profiling of Annotated Libraries Using Quantitative High-Throughput Screening (AID 1296008); details: Five cell lines viability, CellTiter-Glo ATP luminescence, 48-72 h; max response: stronger effect = lower value; further: nearly all actives have a fitted effect of over 60% in size
Method in brief: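 Cells exposed to compounds for 48 or 72 hr at 37 degrees Celsius. Viability read as ATP-coupled luminescence with CellTiter-Glo after 10 min at room temperature.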
On the % scale 0 is the no-effect control and ±100 the full control effect; potency means the concentration at half of the fitted maximal effect.

Compound	max response	outcome	Potency
Nc1ncn([C@H]2C[C@H](O)[C@@H](CO)O2)c(=O)n1	-5.93% and -8.36%	–	–
OC(CN1CCN(c2cccc(Cl)c2)CC1)C(c1ccccc1)c1ccccc1 (stereo not drawn)	-4.87%	–	–
Cc1c(OCC(F)(F)F)ccnc1CS(=O)c1nc2ccccc2[nH]1 (stereo not drawn)	-8.7% and 2.17%	–	–
O=C(NOCC1CC1)c1ccc(F)c(F)c1Nc1ccc(I)cc1Cl	-12.6%	–	–
CC(C)[C@H](N)C(=O)OCCOCn1cnc2c(=O)[nH]c(N)nc21	-3.66% and 1.07%	–	–
O=C(O)c1cccnc1Nc1cccc(C(F)(F)F)c1	-6.42% and -10.2%	–	–
NC(=O)Cc1cccc(C(=O)c2ccccc2)c1N	-2.24% and -8.84%	–	–
Cc1ccc(NC(=O)c2ccc(CN3CCN(C)CC3)cc2)cc1Nc1nccc(-c2cccnc2)n1	-2.19%	–	–
Cc1cc(=O)oc2cc(O)ccc12	4.43% and 2.39%	–	–
COc1ccccc1N1CCN(CCN(C(=O)C2CCCCC2)c2ccccn2)CC1	–	inactive	–
N[C@@H](Cc1cc(I)c(Oc2cc(I)c(O)c(I)c2)c(I)c1)C(=O)O	0.853% and -3.78% and 2.29%	–	–
Cc1nccn1CC1CCc2c(c3ccccc3n2C)C1=O (stereo not drawn)	-48.9% and -2.23% and -14.6%	–	–
CN1CCC(=C2c3ccccc3CCc3sccc32)CC1	-8.84% and -2.17%	–	–
CCC(C)(Oc1ccc(C2(c3ccc(OC(C)(CC)C(=O)O)cc3)CCCCC2)cc1)C(=O)O (stereo not drawn)	-2.28% and 2.61%	–	–
Cc1ccc(Nc2nccc(N(C)c3ccc4c(C)n(C)nc4c3)n2)cc1S(N)(=O)=O	–	–	6.51 µM (active)
CC(S)C(=O)NCC(=O)O (stereo not drawn)	–	inactive	–
C[C@H](Cn1cnc2c(N)ncnc21)OCP(=O)(O)O	3.36%	–	–
COCCCOc1ccnc(CS(=O)c2nc3ccccc3[nH]2)c1C (stereo not drawn)	–	inactive	–
CCOc1cc(CC(=O)N[C@@H](CC(C)C)c2ccccc2N2CCCCC2)ccc1C(=O)O	–	inactive	–
CCCCc1ccc2nc(NC(=O)OC)[nH]c2c1	–	–	469 nM (active) and 266 nM (active)
CNC[C@H](O)c1ccc(O)c(O)c1	-3.3% and -3.53%	–	–
CC1Cc2ccccc2N1NC(=O)c1ccc(Cl)c(S(N)(=O)=O)c1 (stereo not drawn)	-6.14% and 4.23%	–	–
COc1cc2c(cc1OC)C1CC(=O)C(CC(C)C)CN1CC2 (stereo not drawn)	–	inactive	–
